Test results reported in PubChem BioAssay AID1159580 (chemical genetic matrix, 2015).
The whole screen tested about 5,500 compounds, of which about 2,000 (36%) were called active. Inconclusive results (about 18%) are left out. No stated cut-off is given here; in the data, active means normalized growth mostly below about 0.91 (no sharp cut-off); inconclusive means no clear call, values can overlap the other calls; inactive means mostly above about 0.92. The list shows a part of the results.

Experiment: chemical genetic growth profiling, strain panel (AID 1159580);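 further: tested at 20 µM; growth read once vehicle control cultures reached saturation at 30 °C; 1 = growth at the plate median or of vehicle wells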
Conditions: growth OD

Measured: normalized growth

OC[C@H]1O[C@@H](O[C@@H]2[C@@H](CO)O[C@](O)(CO)[C@H]2O)[C@H](O)[C@@H](O)[C@H]1O
inactive: S. cerevisiae deletion strains, locus YKL009W, strain mrt4, stronger effect = lower value 1 | S. cerevisiae deletion strains, locus YKL068W, stronger effect = lower value 0.987 | S. cerevisiae deletion strains, locus YKL085W, strain MDH1 (second series), stronger effect = lower value 0.976 | S. cerevisiae deletion strains, locus YKL085W, strain MDH1, stronger effect = lower value 0.976 | S. cerevisiae deletion strains, locus YKL160W, strain elf1, stronger effect = lower value 1 | S. cerevisiae deletion strains, locus YKR001C, strain vps1, stronger effect = lower value 1.01 | S. cerevisiae deletion strains, locus YKR026C, strain gcn3, stronger effect = lower value 1.01 | S. cerevisiae deletion strains, locus YKR091W, strain srl3, stronger effect = lower value 1.01 | S. cerevisiae deletion strains, locus YLL001W, strain dnm1, stronger effect = lower value 0.999 | S. cerevisiae deletion strains, locus YLL026W, stronger effect = lower value 1.01 | S. cerevisiae deletion strains, locus YLL041C, strain sdh2, stronger effect = lower value 1.01 | S. cerevisiae deletion strains, locus YLR027C, strain aat2, stronger effect = lower value 1.01 | S. cerevisiae deletion strains, locus YLR039C, strain RIC1, stronger effect = lower value 0.968 | S. cerevisiae deletion strains, locus YLR058C, strain SHM2, stronger effect = lower value 0.986 | S. cerevisiae deletion strains, locus YLR102C, strain apc9, stronger effect = lower value 0.981 | S. cerevisiae deletion strains, locus YLR113W, strain HOG1, stronger effect = lower value 1.02 | S. cerevisiae deletion strains, locus YLR221C, strain rsa3, stronger effect = lower value 1 | S. cerevisiae deletion strains, locus YLR258W, strain gsy2, stronger effect = lower value 0.998 | S. cerevisiae deletion strains, locus YLR262C, strain YPT6 (second series), stronger effect = lower value 1.03 | S. cerevisiae deletion strains, locus YLR262C, strain YPT6, stronger effect = lower value 1.03 | S. cerevisiae deletion strains, locus YLR268W, strain sec22, stronger effect = lower value 0.972 | S. cerevisiae deletion strains, locus YLR320W, strain mms22, stronger effect = lower value 0.996 | S. cerevisiae deletion strains, locus YLR330W, strain CHS5, stronger effect = lower value 0.994 | S. cerevisiae deletion strains, locus YLR342W, strain FKS1 (second series), stronger effect = lower value 0.994 | S. cerevisiae deletion strains, locus YLR342W, strain FKS1, stronger effect = lower value 1.02 | S. cerevisiae deletion strains, locus YLR357W, strain rsc2, stronger effect = lower value 0.995 | S. cerevisiae deletion strains, locus YLR370C, strain arc18, stronger effect = lower value 1.02 | S. cerevisiae deletion strains, locus YLR371W, strain rom2, stronger effect = lower value 0.974 | S. cerevisiae deletion strains, locus YLR384C, strain iki3, stronger effect = lower value 1.01 | S. cerevisiae deletion strains, locus YLR418C, strain cdc73, stronger effect = lower value 0.954 | S. cerevisiae deletion strains, locus YML016C, strain PPZ1, stronger effect = lower value 0.993 | S. cerevisiae deletion strains, locus YML032C, strain rad52, stronger effect = lower value 0.988 | S. cerevisiae deletion strains, locus YML120C, strain ndi1, stronger effect = lower value 0.99 | S. cerevisiae deletion strains, locus YML124C, strain tub3, stronger effect = lower value 1 | S. cerevisiae deletion strains, locus YMR058W, strain fet3, stronger effect = lower value 1.01 | S. cerevisiae deletion strains, locus YMR078C, strain ctf18, stronger effect = lower value 0.959 | S. cerevisiae deletion strains, locus YMR125W, strain sto1, stronger effect = lower value 0.996 | S. cerevisiae deletion strains, locus YMR129W, stronger effect = lower value 1.01 | S. cerevisiae deletion strains, locus YMR205C, strain PFK2, stronger effect = lower value 1.03 | S. cerevisiae deletion strains, locus YMR223W, strain ubp8, stronger effect = lower value 0.962 | S. cerevisiae deletion strains, locus YMR231W, strain pep5, stronger effect = lower value 1.01 | S. cerevisiae deletion strains, locus YMR307W, strain GAS1, stronger effect = lower value 1 | S. cerevisiae deletion strains, locus YNL067W, strain RPL9B, stronger effect = lower value 1 | S. cerevisiae deletion strains, locus YNL071W, strain lat1, stronger effect = lower value 1.01 | S. cerevisiae deletion strains, locus YNL183C, strain NPR1, stronger effect = lower value 0.959 | S. cerevisiae deletion strains, locus YNL209W, strain ssb2, stronger effect = lower value 1 | S. cerevisiae deletion strains, locus YNL233W, strain BNI4, stronger effect = lower value 0.989 | S. cerevisiae deletion strains, locus YNL248C, strain rpa49, stronger effect = lower value 1.03 | S. cerevisiae deletion strains, locus YNL250W, strain rad50, stronger effect = lower value 0.954 | S. cerevisiae deletion strains, locus YNL271C, strain bni1, stronger effect = lower value 0.966 | S. cerevisiae deletion strains, locus YNL298W, strain CLA4, stronger effect = lower value 0.975 | S. cerevisiae deletion strains, locus YNL307C, strain MCK1, stronger effect = lower value 0.972 | S. cerevisiae deletion strains, locus YNL322C, strain KRE1 (second series), stronger effect = lower value 1.02 | S. cerevisiae deletion strains, locus YNL322C, strain KRE1, stronger effect = lower value 0.996 | S. cerevisiae deletion strains, locus YNR049C, strain mso1, stronger effect = lower value 1.01 | S. cerevisiae deletion strains, locus YNR052C, strain pop2, stronger effect = lower value 0.979 | S. cerevisiae deletion strains, locus YOL006C, strain TOP1, stronger effect = lower value 0.965 | S. cerevisiae deletion strains, locus YOL012C, strain htz1 0.596 | S. cerevisiae deletion strains, locus YOL147C, strain pex11, stronger effect = lower value 0.982 | S. cerevisiae deletion strains, locus YOR001W, strain rrp6, stronger effect = lower value 1 | S. cerevisiae deletion strains, locus YOR061W, strain CKA2, stronger effect = lower value 0.985 | S. cerevisiae deletion strains, locus YOR069W, strain VPS5, stronger effect = lower value 0.989 | S. cerevisiae deletion strains, locus YOR070C, strain gyp1, stronger effect = lower value 1 | S. cerevisiae deletion strains, locus YOR080W, strain dia2, stronger effect = lower value 1.01 | S. cerevisiae deletion strains, locus YOR083W, strain WHI5, stronger effect = lower value 0.989 | S. cerevisiae deletion strains, locus YOR106W, strain vam3, stronger effect = lower value 1.02 | S. cerevisiae deletion strains, locus YOR136W, strain idh2, stronger effect = lower value 0.981 | S. cerevisiae deletion strains, locus YOR144C, strain elg1, stronger effect = lower value 0.98 | S. cerevisiae deletion strains, locus YOR184W, strain ser1, stronger effect = lower value 0.971 | S. cerevisiae deletion strains, locus YOR231W, strain MKK1, stronger effect = lower value 0.98 | S. cerevisiae deletion strains, locus YOR265W, strain rbl2, stronger effect = lower value 1.01 | S. cerevisiae deletion strains, locus YOR270C, strain vph1, stronger effect = lower value 1.06 | S. cerevisiae deletion strains, locus YOR290C, strain snf2, stronger effect = lower value 0.992 | S. cerevisiae deletion strains, locus YOR316C, strain cot1, stronger effect = lower value 0.976 | S. cerevisiae deletion strains, locus YPL051W, strain arl3, stronger effect = lower value 1.01 | S. cerevisiae deletion strains, locus YPL078C, strain atp4, stronger effect = lower value 1.01 | S. cerevisiae deletion strains, locus YPL106C, strain sse1, stronger effect = lower value 1 | S. cerevisiae deletion strains, locus YPL240C, strain hsp82, stronger effect = lower value 1.03 | S. cerevisiae deletion strains, locus YPL241C, strain CIN2, stronger effect = lower value 0.998 | S. cerevisiae deletion strains, locus YPL256C, strain CLN2, stronger effect = lower value 0.957 | S. cerevisiae deletion strains, locus YPR119W, strain clb2, stronger effect = lower value 0.978 | S. cerevisiae deletion strains, locus YPR141C, strain kar3, stronger effect = lower value 0.968 | S. cerevisiae deletion strains, locus YPR163C, strain tif3, stronger effect = lower value 0.972 | S. cerevisiae deletion strains, locus YPR167C, strain met16, stronger effect = lower value 0.985 | S. cerevisiae deletion strains, strain wtn01, stronger effect = lower value 0.967 | S. cerevisiae strains, strain wild type, stronger effect = lower value 0.999
